Measurements as given in ChEMBL document CHEMBL4513216, “Probing the Open Global Health Chemical Diversity Library for Multistage-Active Starting Points for Next-Generation Antimalarials” (ACS Infect Dis, 2020).
The campaign covered roughly 65,000 compounds. About 2,100 (3.2%) showed an effect of 50% or more. The median lay at about -52%. This excerpt belongs to a sample that is enriched for strong results.

The molecules below were run on Plasmodium falciparum (assay: Screen against P. falciparum Asexual Blood Stage (ABS), at 5uM). Conditions: tested at 5 uM.
Type: functional, Dd2

| Compound | INHIBITION [%] |
| --- | --- |
| CSCC(=O)NC1CCN(C(C)c2ccccc2)CC1 (stereo not given) | -27.6 |
| Cc1ncccc1NC(=O)c1nc2c(n1C)CCN(C(=O)C1CC1)C2 | -117 |
| COc1cccc(OCCNCc2c(C)nn(C)c2N(C)C)c1 | -31.9 |
| COCCCNS(=O)(=O)c1ccc(N2CCCCS2(=O)=O)cc1 | -76.7 |
| O=C(NCCc1cccnc1)c1cn(CCN2CCNCC2)nn1 | -75.5 |
| COCc1nn(CC2CC2)c2c1CN(Cc1ccco1)CC2 | -53.2 |
| Cn1nccc1CNC(=O)Nc1cc(C(F)(F)F)c[nH]c1=O | -32.9 |
| Cc1ccc(CCN2CCCC23Cc2ccccc2CNC3=O)cc1 (stereo not given) | -15.1 |
| O=S(=O)(NCC1CCOC1)N1CCc2ccccc2C1 (stereo not given) | -80.7 |
| Cc1cccn2cc(CN3CCCC(c4noc(C5CC5)n4)C3)nc12 (stereo not given) | 54.6 |
| CC(C)CCN1C(=O)c2ccc(C(=O)NCCc3c[nH]cn3)cc2C1=O | -19.2 |
| Cc1cccc(OCc2nnc(SCC3CCCN(C)C3)o2)c1 (stereo not given) | 28.5 |
| CN(C)CCN1CCOCC2(CCCN(C(=O)c3ccccn3)C2)C1 (stereo not given) | -26.3 |
| O=C(CCc1ccccc1)NCC1CCN(Cc2cccs2)CC1 | -7.73 |
| COc1ccc(CN(Cc2cncn2C)CC2CCCO2)c(OC)c1 (stereo not given) | -22.7 |
| c1cnc2c(c1)cc(C1CCOCC1)n2CCN1CCOCC1 | -7.49 |
| CCc1ccccc1Nc1noc2c1CN(C(=O)c1ccn(C)n1)CC2 | -63.2 |
| Cc1ccc(N2CCC3(CCN(Cc4ccccn4)CC3)CC2)nn1 | -21.1 |
| COCc1nc(CNC(=O)C(C)n2ccnc2C(C)C)no1 (stereo not given) | -14.3 |
| NC(=O)C1CCN(C(=O)c2ccc(OCc3cscn3)cc2)CC1 | -12.2 |
| CCCc1cc(NCCN2CCNC2=O)n2nccc2n1 | -34.9 |
| OC1(CN2CCCCC2)CCN(c2cc(C(F)(F)F)ccn2)C1 (stereo not given) | 39.2 |
| Cc1ccc2nc(C3CCCN3Cc3scnc3C)[nH]c2c1 (stereo not given) | -84.1 |
| Cc1cc(C(=O)NCc2ccc(N3CCN(C)CC3)nc2)c(C)s1 | -56.2 |
| Cc1nn(C)c2c(=O)n(C(C)C)c(NCCc3ccccc3)nc12 | 13.9 |
| CC(=O)N(Cc1ncc(C)o1)C1CCN(Cc2nccn2C)C1 (stereo not given) | -133 |
| CSC(C)(C)CNC(=O)NC1CCN(CC=C(C)C)CC1 | -10.7 |

| Compound | INHIBITION [%] |
| --- | --- |
| CN(C)c1nccc(C2CN(c3ccccc3)CCO2)n1 (stereo not given) | -40.1 |
| CN(C)CC(C)(O)CNC(=O)Nc1sc2ccccc2c1Cl (stereo not given) | 63.2 |
| CCC(Nc1nc(CCN)nc2ccccc12)c1cccs1 (stereo not given) | 63.5 |
| Cc1cc(C(N)=O)nc(C2(C)CCCN2Cc2cnn(C)c2C)n1 (stereo not given) | -80.5 |
| Cc1cc(C(=O)NCCc2nc3c(s2)CCCC3)n(C)n1 | -90 |
| CC(NCC1(N(C)C)CCOCC1)c1ccc(SC(F)F)cc1 (stereo not given) | 52.35 |
| COc1ccc2c(c1)ncn2C[C@]1(O)CCCN2CCCC[C@@H]21 | -42.3 |
| COCCNC(=O)c1sccc1N(C)S(=O)(=O)c1ccc(Cl)cc1 | -88.8 |
| Cc1cc(C)c2nc(C)c(C(=O)N3CCC(N4CCCC4)CC3)cc2c1 | -39.3 |
| Cc1ccc(-c2cc(CN3CCc4cnc(C)nc4C3)on2)cc1 | -29 |
| Cn1cc(CNCCNc2ncc(Cl)cc2Cl)cn1 | 54 |
| O=C(NCCCn1ccnc1)NCC(c1ccco1)N1CCCC1 (stereo not given) | -96.3 |
| Cc1cccc(CNC(C)c2ccc(OCC(=O)NC3CC3)cc2)c1 (stereo not given) | -21 |
| COc1c(CNCc2ccccc2Cn2cncn2)c(C)nn1C | 3.03 |
| CC(C)c1cccc(NC(=O)Cn2c(=O)n(C)c(=O)c3sccc32)c1 | -34.2 |
| CN(C)CCN(Cc1ccc(Cl)cc1)C(=O)c1ccncc1 | 53.1 |
| COCC(=O)N1CCCC(c2cc(C(F)F)n3ncnc3n2)C1 (stereo not given) | 10.4 |
| COc1cccc(CN2C[C@H]3CCNCC[C@H]3S2(=O)=O)c1 | 17.1 |
| O=C(c1cccc(Cl)c1)N1CC[C@H]2[C@H]1CCN2CC1CC1 | -55.8 |
| CCNC(=O)CCN1CCCC1c1cccc2c1OCCO2 (stereo not given) | 52.7 |
| Cc1nc(CN2CCC3(CC2)CC(=O)N(C)c2ccccc23)cs1 | -87.3 |
| CCCNCc1cn(Cc2ccccc2)nc1-c1cccnc1 | 60 |
| Cc1ccc(N2CCC3(CN(Cc4ccncc4)CCC3(F)F)C2)nn1 (stereo not given) | -5.89 |
| COc1ccc(CN2CCCC(Nc3cccc(F)c3)C2)cc1O (stereo not given) | 63.3 |
| CC1CCCCN1CCNC(=O)c1ccn(-c2cccc(F)c2)n1 (stereo not given) | 64.3 |
| COCCOCC(=O)Nc1ccnn1-c1ccc(Cl)cc1 | -100 |
| Cc1cccc(C)c1OC1CCN(Cc2ccn(C)c(=O)c2)CC1 | -30.1 |

| Compound | INHIBITION [%] |
| --- | --- |
| O=S(=O)(Cc1ccccc1F)NCCCN1CCCCC1 | 19.9 |
| CC(C)c1nc(N2CCC(N3CCCC(O)C3)CC2)c2cnn(C)c2n1 (stereo not given) | -33.8 |
| CC(CN1CCC(c2ccccc2)CC1)n1cnc2ccccc21 (stereo not given) | 3.15 |
| O=C(c1cccnc1O)N1CCN(Cc2ccccc2F)CC1 | -14.3 |
| COc1ccc(CNCc2c(C(C)C)nn(C)c2OC)cn1 | 60.8 |
| CC(C)c1nc(CN2CCCC2CN2CCCC2)cs1 (stereo not given) | 68 |
| Cc1cc(C)cc(CN2C[C@@H]3OCCN(CC(=O)N(C)C)[C@@H]3C2)c1 | -93.1 |
| COc1ccc(CN2CCCC2)cc1Oc1ccc(NC(C)=O)cc1 | -44.6 |
| COc1ccccc1OCCN1CCCCC1Cn1cncn1 (stereo not given) | -9.63 |
| CN(Cc1ccc(F)cc1)S(=O)(=O)N1CCOCC1 | -118 |
| Cc1cc(S(=O)(=O)N2CCC(N3CCC(O)C3)CC2)c(Cl)cc1Cl (stereo not given) | 69.3 |
| NC(=O)C1CN(Cc2c(O)ccc3oc4c(c23)CCCC4)CCO1 (stereo not given) | -23.1 |
| COCC(=O)N1Cc2ccnn2CC(COCCN(C)C)C1 (stereo not given) | -13.6 |
| Cn1cc(Cl)cc1C(=O)N1CCCN(Cc2ccccc2)CC1 | 50.9 |
| Cc1cccc(C2CCCCCN2Cc2cn(C)nc2C)c1 (stereo not given) | 35.4 |
| COCC1CN(Cc2ccccn2)Cc2nn(C)cc21 (stereo not given) | -9.17 |
| CC(=O)N1CCN(c2nc3c(cnn3C(C)(C)C)c(=O)[nH]2)CC1 | -76.5 |
| c1ccc2c(c1)CN(c1ncnc3c1CCNC3)CCO2 | 65.9 |
| COCc1ncc(CN2CC[C@@H](NC(=O)c3cccnc3)[C@H](O)C2)cn1 | -35.5 |
| CCn1cc(NC(=O)CCc2ccc3c(c2)OCCCO3)cn1 | -127 |
| Cc1c[nH]nc1C1CCCN1Cc1ccncc1 (stereo not given) | -8.01 |
| CC1CCCN(CCNC(=O)c2scnc2Cl)C1 (stereo not given) | -37.9 |
| Cn1cc(C2CCCN2CCC(=O)N2CCc3sccc3C2)cn1 (stereo not given) | -37.7 |
| COC1CCCN(Cc2cc(O)c3cc(C)cc(C)c3n2)C1 (stereo not given) | -88.5 |
| Cc1cc(C)c2nc(CN3CCCC(c4cc[nH]n4)C3)cc(O)c2c1 (stereo not given) | 54.4 |
| CC(NCC(=O)NCC(=O)Nc1ccc(F)cc1)c1cccs1 (stereo not given) | -69.5 |
| CNC(=O)CN1CCC(OCc2ccc(Cl)c(Cl)c2)CC1 | -0.573 |

| Compound | INHIBITION [%] |
| --- | --- |
| CN(C)c1ncc(CNC(=O)Nc2ccc(C(F)(F)F)cc2)n1C | 68.3 |
| Cc1cc(C)c(CNC(=O)c2ccc3c(c2)CCC3)c(=O)[nH]1 | -48.6 |
| CCc1cc(C(F)(F)F)n2nc(C3CCCN3C(=O)COC)cc2n1 (stereo not given) | -17.9 |
| Cc1cccc(-c2noc(CN3CCOC(Cn4cccn4)C3)n2)c1 (stereo not given) | 51.2 |
| OC1(CN2CCCC2)CCCN(Cc2ccc(F)cc2Cl)C1 (stereo not given) | 58.3 |
| Cc1noc(CNC(=O)C2CSCCC(=O)N2)n1 (stereo not given) | -164 |
| CC(C)c1cc(C(=O)NCCN2CCOCC2)nc(N2CCCC2)n1 | -70.3 |
| CCOc1ccc(CNC(C)c2cccc(S(=O)(=O)NC)c2)cc1 (stereo not given) | 47.6 |
| Cc1ccc(S(=O)(=O)N2CC[C@@H](O)C2)c(F)c1 | -13.3 |
| CCN(C)C(=O)CCN(C)Cc1cnc(C)s1 | -125 |
| Cc1ccc2c(c1)CN(C(=O)C1CCCCC1)C(CN(C)C)CO2 (stereo not given) | 66 |
| Cc1cnc(C(=O)N2CCC3(CC2)CN(c2ccccn2)CCO3)cn1 | -79.7 |
| CC(C)N1CCC(N2CCC(C(=O)N(C)C)CC2)CC1 | -45.6 |
| Cn1ccc(CN2CCCC23CCN(Cc2ccccc2F)CC3)n1 | 0.737 |
| CC(C)(CNc1c(C#N)cnc2ccc(Cl)cc12)C(N)=O | 11.4 |
| COc1ccc(C[C@H]2CN(C3CCOCC3)CC[C@@H]2OCC2CC2)cc1 | 60.9 |
| CS(=O)(=O)N1C[C@H]2CC[C@@H](C1)N(C/C=C/c1ccc(F)cc1)C2 | -43.1 |
| CCN1C[C@H]2[C@@H](C1)N(S(=O)(=O)c1ccccc1F)CC[C@H]2OC | 48.5 |
| CS(=O)(=O)NCCCN1CCCC1Cc1ccccc1 (stereo not given) | -29 |
| CSc1cccc(NC(=O)N2CCC3(CCC(=O)N(C4CC4)C3)CC2)c1 | -19.6 |
| CCc1cc(N(C)Cc2noc(CC(C)C)n2)ncn1 | -78.3 |
| CCC(=O)Nc1cccc(OCC(=O)N2C[C@H]3CC[C@H]2C3)c1 | -137 |
| Cc1nn(C)cc1CN1CCCCCC1c1ccccc1Cl (stereo not given) | -104 |
| CC(c1cccs1)N(C)Cc1cnc(-c2ccccn2)nc1 (stereo not given) | -132 |
